# Assay results taken from ChEMBL document CHEMBL4513216, “Probing the Open Global Health Chemical Diversity Library for Multistage-Active Starting Points for Next-Generation Antimalarials” (ACS Infect Dis, 2020).
# Screen size: about 68,000 compounds; about 2,700 (4%) showed an effect of 50% or more. What follows is part of a selection rich in strong results, with near analogues and random picks from the rest.
# Tested on: Plasmodium berghei
# Assay: Screen against P. berghei liver stage (PbLuc), transformed with Luciferase, at 2uM
# Assay type: functional, HepG2
# Settings: tested at 2 uM
row,SMILES,INHIBITION [%]
1,CC(C)C(=O)N1CCCC1C(=O)Nc1cc(C(F)(F)F)ccc1F (stereo not given),13.92
2,CC(C)N(C)Cc1cnc2n1CCN(C(=O)Cc1cccs1)C2C (stereo not given),70.31
3,N#Cc1ccc(OCC(O)CN2CCN(c3nccs3)CC2)cc1 (stereo not given),2.2
4,O=c1ccc2c(n1Cc1ccncc1)CCN(Cc1ccoc1)CC2,50.91
5,CCCS(=O)(=O)N1CCC2(CC1)CN(CC1CCOC1)c1ccccc12 (stereo not given),27.67
6,Cc1cc(OCC(=O)N2CCCC(c3noc(C)n3)C2)no1 (stereo not given),6.3
7,COCc1nc(C2CC2)nn1-c1ccccc1Cl,72.05
8,O=C(Cc1csc(-c2ccco2)n1)N1CCN(CCO)CC1,-27.91
9,CSc1ccc(NC(=O)Cc2cccc(O)c2)nc1,55.36
10,O=C(O)c1csc(S(=O)(=O)Nc2c(F)cccc2-n2cccn2)c1,-51.5
11,CCN(C)Cc1cccc(CNC(=O)CSCc2ccccn2)c1,72.94
12,CCn1nc(C)c2c1cnn2CCNS(=O)(=O)Cc1ccccc1,16.97
13,Cc1ncsc1CCN(C)C(=O)C(c1cccnc1)N1CCOCC1 (stereo not given),-13.13
14,CCCN(CC1CC1)S(=O)(=O)c1ccc(NC(C)=O)cc1,-13.12
15,O=C(c1ccco1)N1CCC[C@]2(C[C@H](Oc3ncccc3F)CO2)C1,-9.69
16,O=C(Cc1cccs1)NCC1(O)CCSC1 (stereo not given),-2.22
17,CC(NC(=O)COCC(F)(F)F)c1nnc2n1CCCCC2 (stereo not given),15.08
18,COc1ccc2c(c1)C1(CCN(Cc3ccncc3)CC1)N(C)CC2,32.14
19,Cc1cccc(CN2CCc3cc(C(=O)O)c(N(C)C)nc3CC2)n1,30.19
20,O=C(NCCCO)Nc1cnc2cc(Cl)ccc2c1O,47.4
21,COCc1nc2nc(O)c3c(n2n1)NC(=O)CC3c1ccc(SC)cc1 (stereo not given),-19.97
22,O=C(NC1CC1)N1CCn2c(Cn3cccn3)cnc2C1,53.08
23,O=C(NCC1CC1)c1ccc(NC(=O)c2ccco2)cc1,24.44
24,CN1CCCN(S(=O)(=O)c2cccc(C(=O)N3CCCCCC3)c2)CC1,54.75
25,CC(C)c1noc(CNc2ccc(OC(F)F)cc2OC(F)F)n1,-70.61

row,SMILES,INHIBITION [%]
1,COc1cccc(-c2noc3c2CN(c2nc(C)ncc2C)CC3)c1,36.28
2,O=C(c1ccco1)N1CCCC2(CCN(c3nncs3)C2)C1 (stereo not given),-56.25
3,CN(C)C(=O)N1CCC2(CCCN(Cc3cnn(C)c3)C2)C1 (stereo not given),40.67
4,CN(C)C(C(=O)N1CCC(CCO)CC1)c1ccccc1F (stereo not given),57.34
5,Cc1cncc(C2CCCN(Cc3ccncc3)C2)n1 (stereo not given),-33.09
6,Cc1c(C(=O)O)nnn1-c1cccc2cccnc12,-58.01
7,N#Cc1ccccc1CNC(C(=O)N1CCOCC1)c1ccccc1 (stereo not given),-13.11
8,N#Cc1cccc(CN2Cc3nccn3CC(CN3CCCC3)C2)c1 (stereo not given),32.04
9,CC(CCN1CCOCC1)NC(=O)c1cccc(C(F)(F)F)c1F (stereo not given),18.37
10,CC(C)C(CNC(=O)CCn1cncn1)N1CCc2ccccc2C1 (stereo not given),16.98
11,NC(=O)CN1C(=O)CO[C@H]2CN(Cc3ccc(F)c(F)c3)C[C@H]21,27.65
12,CN(CC1Cc2ccccc2CN1C)C(=O)CSc1ccccn1 (stereo not given),35.54
13,O=C([C@H]1COC[C@H]2CN(C3CCCC3)C[C@H]21)N1CCOCC1,12.4
14,Cc1cc(=O)[nH]cc1C(=O)N1Cc2ccccc2N(C)CC1C (stereo not given),47.59
15,CC(=O)c1cccc(OCCCC(=O)N(C)Cc2cnc(C)s2)c1,-37.03
16,CCCn1nc(C)c(CNC(=O)C2COc3c(cccc3OC)C2)c1C (stereo not given),18.57
17,COc1cc(C(=O)NC2COc3ccccc3C2)ccc1OCC(N)=O (stereo not given),-3.62
18,CC(C)NC(=O)CCCn1cnc2ccccc2c1=O,35.43
19,Cc1nc(C)n(CC2CN(CCOc3ccc(C#N)cc3)CCO2)n1 (stereo not given),50.05
20,Cn1cc(N2CCC(NC(=O)c3c(F)cccc3Cl)C2=O)cn1 (stereo not given),50.98
21,Cc1nc(C(=O)NC2CCN(CCOc3ccc(Br)cc3)CC2)cs1,31.51
22,O=C(Cn1cc(C(=O)O)ccc1=O)Nc1ccc(F)cc1Cl,-5.95
23,CN(C)c1ccc(NC(=O)NCc2cccnc2N(C)C)cn1,1.63
24,Cc1nn(C)c(C)c1C1CCCN1Cc1nc(C2CC2)no1 (stereo not given),-38.96
25,CN1CCCC(c2cccc(-c3cccc(C(F)(F)F)c3)n2)C1 (stereo not given),38.64

row,SMILES,INHIBITION [%]
1,CS(=O)(=O)CCCNC1(c2cccc(Cl)c2)CCCC1,17.2
2,O=C(CCn1cccn1)N1C[C@H]2CC[C@@H](C1)N(Cc1ccccn1)C2=O,-19.54
3,CC(C)CN1CCC2(C=C(C(=O)NC3CC3)c3ccccc32)CC1,-14.63
4,CC(C)c1nc(CN2CCCC(Cn3cncn3)C2)cs1 (stereo not given),5.52
5,Cc1cc(C(=O)N2C[C@@H]3C(CN(C)CCc4ccccn4)[C@@H]3C2)c(C)o1 (stereo not given in full),33.7
6,Cc1nc(CO[C@@H]2CN(Cc3ccc(F)cc3)[C@@H]3COC[C@@H]32)cs1,-17.76
7,Cc1ccc(-c2cnn(CC(=O)NC(C)C)c2)cc1,72.31
8,C[C@H](O)CNc1cc(-c2ccncc2)ncn1,-29.38
9,CO[C@H]1CN(C(=O)c2cc3ccccc3[nH]2)CC[C@H]1N,13.24
10,O=C(C1CCOCC1)N1CCN(CC2CC2)c2ncccc2C1,51.27
11,CC(=O)N(Cc1ncc(C)o1)C1CCN(CCc2cnn(C)c2)C1 (stereo not given),9.83
12,Cc1cc(OCC(=O)N2CCCC(c3ccn[nH]3)C2)no1 (stereo not given),24.31
13,c1cncc(-c2ccc3c(c2)C2(CC3)CCN(c3nncs3)CC2)c1,12.3
14,CC(C)N1[C@@H](C(=O)NCC2CC2)C[C@@H]2CN(Cc3ccco3)C[C@@H]21,28.2
15,CCOCC1CN(Cc2cnn(C)c2)Cc2c1cnn2CC (stereo not given),-8.04
16,CCOc1ccc(CNCC(O)c2ccccc2)cc1Cl (stereo not given),38.61
17,COCC(=O)N1CCC(c2cc(-c3ccc(OC)cc3)n[nH]2)C1 (stereo not given),-0.64
18,Cc1nnc(NC(=O)c2c3c(nn2C2CCS(=O)(=O)C2)CCC3)s1 (stereo not given),48.68
19,O=C(NCCN1CCCCC1)c1scnc1Cl,-9.66
20,Cc1noc([C@H]2COC[C@H]3CN(C(=O)Cc4ccc(F)cc4)C[C@H]32)n1,11.08
21,C[C@@H]1CN(CC(C)(C)N2CCCCC2)CC[C@@]1(O)C1CC1,12.62
22,O=C(Nc1ncn(CC(=O)N2CCCCCC2)n1)C1CCCO1 (stereo not given),53.03
23,CCN1CC(C(=O)NCCCc2nc(C)c(C)s2)CC1=O (stereo not given),72.05
24,Cn1cc(C2COC3(CCN(C(=O)Cc4ccccc4)CC3)C2)cn1 (stereo not given),2.27
25,CN(Cc1ccco1)[C@@H]1CN(Cc2ccc(F)cc2)C[C@@H]2CCCO[C@@H]21,29.73
